From the supplement of paper PMC10338343
± gives the standard deviation.

System: EfPiwi piRISC loaded with L1MC piRNA (26 nt)
Assay: pre-steady-state target cleavage rate (min^-1); auxiliary factor: none (no Gtsf1); guide: L1MC piRNA 5'p-UAACUAAAUACUAUGCAAGCUGUAGG; MIWI and MILI are mouse PIWI proteins and EfPiwi is from a freshwater sponge; tags in brackets are library labels; higher = faster piRNA-guided slicing of the target
Procedure: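 Cleave-'n-Seq: a library of target RNAs (target site in constant flanks) at […] was incubated with 1 nM active freshwater sponge Ephydatia fluviatilis Piwi piRISC (synthetic 5'-monophosphorylated piRNA guide) with or without 500 nM EmGtsf1 at 33 °C for 1 min to 16 h. Uncleaved targets were sequenced and the pooled three trials fitted to a burst-and-steady-state model to give the pre-steady-state cleavage rate (min^-1). Sequence is the target site only. Fits with R² ≤ 0 are excluded.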

Sequence	pre-steady-state target cleavage rate
UCCUGGAUGUCGAACGUUAGUCAUUUAGUUA	< 0.0001
UCCUGGAUGAGCUUGCAUAGUCUUUAGUUA	0.0128 ± 0.0056
UCCUGGAUGUCGAACGUUACUAUUAAGUUA	< 0.0001
UCCUGGAUGUCGAAGCAUAGUAUUUUGAUA	< 0.0001
UCCUGCUACAGCUUGCAAUCAUAAAUCAAA [g14:g25:cont:t1A]	< 0.0001
UCCUGGUACAGCUUGGUAAGUAUUUACAAA	< 0.0001
UCCUGGAUGAGCUUGCAUAGUACUUAGUUA	0.00448 ± 0.0039
UCCUGGAUGUCGAAGCAUAGUAUUUAGUCA	< 0.0001
UCCUGGAUGUCGUUGCAUAGUUUUAGUUA	< 0.0001
UCCUCCUACAGCUUGGAUACUAUUUAGUUA	0.00497 ± 0.0037
UCCUGGAUGAGCUUGCAUAGUAGUUUAGUUA	0.0124 ± 0.0079
UCCUGGAUGUCCUUGCAAUCAUAAAUCAAA [g14:g19:cont:t1A]	< 0.0001
UCCUGGAUGUCGAACGUUUGUAAUUAGUUA	< 0.0001
UCCUGGAACUCGUUGCAUAGUAUUUAGUUA	< 0.0001
UCCUGCUACAGCAUCCAUAGUAUUUAGUUA	< 0.0001
UCCUGGAUGUCGAACGUAUGUAUUUAGUAA	< 0.0001
UCCUGGAUCACGUUGCAUAGUAUUUAGAAA	< 0.0001
UCCUGGAUGAGCUUGCAUAGUAUGUAGUUA	0.00616 ± 0.0049
UCCUGGUACAGGAUGCAUAGUAUUUUCAAA	< 0.0001
UCCUGGAUGAGCUUGCAAAGUAUAUAGUUA	< 0.0001

Sequence	pre-steady-state target cleavage rate
UCCUGGAUGUCGAACGUAUGUAUUUGAGUUA	< 0.0001
UCCUGGAUGUCGUUGCAUAGAUAUUAGUUA	< 0.0001
UCCUGGAUGAGCUUGCAUAGUACUUUAGUUA	0.00423 ± 0.0036
UCCUGGAUGUCGAAGAAUAGUAUUUAGUUA	< 0.0001
UCCUGGAUGUCGAACGAUAAUAUUUAGUUA	< 0.0001
UCCUGGAACAGCUUGCAUUCUAUUUACAAA	< 0.0001
UCCUGGAUGUCGAAGCAUAGUAUUUAGUGA	< 0.0001
UCCUGCUACAGGAAGCAUAGUAUUUACAAA	< 0.0001
UCCUGGAUGUCGAAGCAUACUAAUUAGUUA	< 0.0001
UCCUGGAUGUCGAAGCAUAGUAUUUAGUUU [g2:g16:cont:t1U]	< 0.0001
UCCUGGAUGUGCUUGCAAAGUAUUUUGUUA	< 0.0001
UCCUGGAUGUCGAACGUAUGUGAUUUAGUUA	< 0.0001
UCCUGGAUGUCGAUGCAAGUAUUUAGUUA	< 0.0001
UCCUGGAUGUCGAACGAUAGUAUUUGAGUUA	< 0.0001
UCCUGGUUCUGCUUGCAUAGUAUUUAGUUA	0.00563 ± 0.0047
UCCUGGAUCAGGUUGCAUAGUAUUUUCAAA	< 0.0001
UCCUGGAUGUCGAUGCACAGUAUUUAGUUA	< 0.0001
UCCUGGAUGUCGAACCAUAGUAUUUCAGUUA	< 0.0001
UCCUGGAUGUCGAACGUUAGUAUUUAGUUU [g2:g13:cont:t1U]	< 0.0001
UCCUGGAUGUCCUUGCAUAAGUAUUUAGUUA	< 0.0001
